High-throughput results: PubChem BioAssay, National Center for Advancing Translational Sciences (NCATS)
In the library only some 4.8% were active in any assay of this set; here they are far more common.
TGFb inhibitor: qHTS for Inhibitors of TGF-b; 1.2% of 410,000 active; Potency, µM (top dose mostly 46.1 µM), inactives show at the highest dose activity, negative = inhibition, usual class: inhibitors; HepG2 CAGA-GFP TGF-b/SMAD3 reporter, GFP fluorescence, 18 h; TGF-beta stimulated, 500 pg/mL final; note: potency is the fitted concentration of half-maximal effect; % is set by controls: 0 for no effect and ±100 for the full control effect; nearly all actives have a fitted effect of over 65% in size
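Smad-responsive CAGA-GFP expression was quantified in HEPG2 cells exposed to compounds and 500 pg/mL final TGF-beta for 18 h at 37 degrees C; unstimulated wells defined full inhibition.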
ATXN2 expr inh: Primary qHTS for Inhibitors of ATXN expression; Potency, µM (top dose mostly 57 µM), without a hit: at the top dose activity change, negative = inhibition, actives largely listed as inhibitors; HEK-293 ATXN2-luciferase reporter, luminescence, 24 h; AID 1745845, 2022; 0.72% of 360,000 active; note: potency is the fitted concentration of half-maximal effect; % is set by controls: 0 for no effect and ±100 for the full control effect; nearly all actives have a fitted effect of over 55% in size
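ATXN2-luciferase reporter cells (luciferase flanked by upstream and downstream ATXN2 gene portions) were treated 24 h at 37 °C with compounds at up to 57 uM. SteadyGlo luminescence gave expression; GF-AFC fluorescence gave viability.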
D3 ag: qHTS of D3 Dopamine Receptor Agonist: qHTS; D(3) dopamine receptor (Homo sapiens), P35462; D3R DiscoveRx beta-arrestin cells, luminescence, 90 min; max activation, %; 0.58% of 410,000 active; AID 652048, 2013; in the data active = max activation above about 30%; note: 0% is about no effect
Target sequence (P35462 whole entry, looked up): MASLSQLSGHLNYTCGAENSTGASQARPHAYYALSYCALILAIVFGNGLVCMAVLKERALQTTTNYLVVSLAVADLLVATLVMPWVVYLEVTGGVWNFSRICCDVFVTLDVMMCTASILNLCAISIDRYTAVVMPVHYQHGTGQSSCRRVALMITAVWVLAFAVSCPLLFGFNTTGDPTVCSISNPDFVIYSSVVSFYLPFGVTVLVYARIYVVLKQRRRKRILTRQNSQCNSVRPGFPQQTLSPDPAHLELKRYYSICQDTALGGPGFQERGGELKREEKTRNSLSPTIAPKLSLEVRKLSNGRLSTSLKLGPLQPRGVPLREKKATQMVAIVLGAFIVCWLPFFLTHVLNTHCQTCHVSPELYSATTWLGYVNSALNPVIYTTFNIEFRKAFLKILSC
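Agonist mode: compounds and dopamine controls were applied to plated cells for 90 min at 37 degrees C after an overnight attachment at 1500 cells/well. Luminescent read-out followed 30 - 60 minutes at room temperature with DiscoveRx detection reagent.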
DRD3 antagonist: qHTS of D3 Dopamine Receptor Antagonist: qHTS; D3R cells, DiscoveRx beta-arrestin luminescence, antagonist mode; stronger effect = lower value; max response, negative = inhibition, %; 2.5% of 360,000 active; D(3) dopamine receptor (Homo sapiens), P35462; in the data active = max response below about -50%; inconclusive = no clear call, values can overlap the other calls; note: % is set by controls: 0 for no effect and ±100 for the full control effect
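Cells expressing the human receptor were seeded at 1500 cells/well, incubated overnight at 37 degrees C in 5% CO2, then exposed to library compounds with dopamine controls for 90 minutes at 37 degrees C before luminescent detection.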
HepG2 viability: qHTS for Inhibitors of TGF-b: Cytotox Counterscreen | HepG2 CAGA-GFP viability, ATP luminescence, 18 h | Potency, µM (top dose mostly 46.1 µM), for inactives: at the highest dose activity change, negative = cytotoxicity, most hits filed as cytotoxic | 0.76% of 410,000 active; note: potency is the fitted concentration of half-maximal effect
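CellTiter-Glo luminescence gave cytotoxicity after 18 hours at 37 degrees C. The cells were HepG2 CAGA-GFP in 1% FBS DMEM, stimulated with 500 pg/mL TGF-beta after compound addition. %Activity was normalised to no-cell wells (complete cell-killing) and DMSO (no toxicity), and curves were fitted and classified.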
S2 tox: Viability Counterscreen for Primary qHTS for Inhibitors of ATXN expression. S2 cells (HEK-293 line with an ATXN2-luciferase reporter) viability, CellTiter-Fluor protease fluorescence, 24 h. Potency, µM (top dose mostly 56.7 µM), most hits filed as cytotoxic. 0.49% of 400,000 active. AID 651635, 2014; note: potency is the fitted concentration of half-maximal effect; nearly all actives have a fitted effect of over 40% in size
Numbers without * were called inactive; ! = a repeat was not active; [ ] = remark or other dose. Unless noted, calls come from the whole dose curve; as a rule, active = well fitted curve in the direction sought with a large enough effect; inconclusive = small, poorly fitted or top-dose-only effect, or another doubt; inactive = no such curve, though single readings can be large; an effect the other way counts as inactive or inconclusive.

What do the screens show for `COc1ccccc1CCC(=O)OCC(=O)c1c(N)n(CC(C)C)c(=O)n(C)c1=O`?
TGFb inhibitor: -28.9%; ATXN2 expr inh: -11.3%; D3 ag: 31.1*; DRD3 antagonist: 7.0; HepG2 viability: 6.1%; S2 tox: inconclusive

Results for COc1cnc(-c2ccccn2)nc1Oc1ccccc1 ?
TGFb inhibitor: -8.0%; ATXN2 expr inh: -30.0%[11.3 µM]; D3 ag: -8.1; DRD3 antagonist: -1.5; HepG2 viability: -5.4%; S2 tox: inconclusive

What do the screens show for `Cc1c(C(=O)NCCN2CCC(c3ccccc3)CC2)cnn1-c1nccc(-c2cccs2)n1`?
S2 tox: 28.2µM*

How did OC(COc1ccc(OCC(O)CN2CCN(Cc3ccccc3)CC2)cc1)CN1CCN(Cc2ccccc2)CC1 (stereo not given) do in these assays?
TGFb inhibitor: -1.7%; ATXN2 expr inh: -33.5%; D3 ag: -2.2; DRD3 antagonist: inconclusive; HepG2 viability: 29.3%; S2 tox: inactive

What do the screens show for `COc1cc(F)c(F)c(Nc2ccc(I)cc2F)c1NS(=O)(=O)C1(C[C@H](O)CO)CC1`?
ATXN2 expr inh: -6.3%

Results for CCOC(=O)C1CCN(C(=O)Cn2nc(CC)n3c(cc4sccc43)c2=O)CC1 ?
TGFb inhibitor: inconclusive; D3 ag: -13.3; HepG2 viability: 3.6%

How did CCC(=O)NC(=S)Nc1cccc(Cl)c1N1CCCCC1 do in these assays?
TGFb inhibitor: 14.1µM*; ATXN2 expr inh: -27.0%; D3 ag: -8.3; DRD3 antagonist: -4.1; HepG2 viability: -60.9%; S2 tox: inactive

Results for C=CCn1c(SC(F)F)nc2scc(-c3ccco3)c2c1=O ?
TGFb inhibitor: 10µM*; ATXN2 expr inh: 53.3%; D3 ag: 5.3; DRD3 antagonist: 4.2; HepG2 viability: -16.7%; S2 tox: inactive

How did COc1cccc(OC)c1OCCN1CCC(C(=O)NC(c2ccc3c(c2)OCO3)c2ccccn2)CC1 (stereo not given) do in these assays?
TGFb inhibitor: 10.3%; ATXN2 expr inh: -2.8%; D3 ag: -28.7; DRD3 antagonist: -78.1*; HepG2 viability: -27.3%; S2 tox: inactive

How did CN(C)CCC=C1c2ccccc2COc2ccc(CC(=O)O)cc21 do in these assays?
ATXN2 expr inh: 2.0%

What do the screens show for `COc1ccc(C(CNC(=O)COc2cc(C)ccc2Cl)N2CCCCC2)cc1` (stereo not given)?
TGFb inhibitor: 4.2%; ATXN2 expr inh: -6.6%; D3 ag: -27.5; DRD3 antagonist: -58.5*; HepG2 viability: 0.2%; S2 tox: inactive

Results for Cc1cccc(CNC(=O)c2cnn(-c3nccc(-c4cccs4)n3)c2C2CC2)n1 ?
S2 tox: inactive

How did Cc1cc(N2CCN(C)CC2)nc2ccc(NC(=S)NCCCN3CCc4ccccc4C3)cc12 do in these assays?
TGFb inhibitor: -6.2%; ATXN2 expr inh: 31.6µM*; D3 ag: -20.0; DRD3 antagonist: -84.1*; HepG2 viability: -22.5%; S2 tox: 17.8µM*

How did CC(C)(C)c1ccc(Oc2ccc(NC(=O)c3ccco3)cn2)cc1 do in these assays?
TGFb inhibitor: 11.2µM*; D3 ag: -0.7; DRD3 antagonist: -15.2; HepG2 viability: -59.5%; S2 tox: inconclusive

Results for O=C(c1ccc(N2CCC(NCCCn3ncc4ccccc43)CC2)cc1)N1CCc2ccccc2C1 ?
S2 tox: inactive

Results for CC[C@@H](C)[C@H](NC(=O)OC(C)(C)C)c1nnc(S(=O)(=O)Cc2cc(C)ccc2C)o1 ?
TGFb inhibitor: inconclusive; ATXN2 expr inh: inconclusive; D3 ag: -8.1; DRD3 antagonist: -79.4*; HepG2 viability: -94.5%

How did O=C(c1ccccc1Cl)N1CCN(Cc2ccc3c(c2)OCO3)CC1 do in these assays?
TGFb inhibitor: inconclusive; ATXN2 expr inh: -18.5%; D3 ag: -25.6; DRD3 antagonist: -20.2; HepG2 viability: -26.6%; S2 tox: inactive

How did C=CCOc1c(Br)cc(/C=C2\SC(=Nc3ccccc3)NC2=O)cc1OC do in these assays?
TGFb inhibitor: inconclusive; D3 ag: -13.5; DRD3 antagonist: inconclusive; HepG2 viability: 15.8µM*; S2 tox: inconclusive

What do the screens show for `C[C@]12c3[nH]c4ccccc4c3CCN1C(=O)C(CC(=O)NCc1cccc(C(F)(F)F)c1)C[C@@H]2C(=O)N1CCCCC1` (stereo not given in full)?
TGFb inhibitor: 11.2µM*; ATXN2 expr inh: 0.0%; D3 ag: -0.3; DRD3 antagonist: -20.0; HepG2 viability: -17.5%; S2 tox: inconclusive

Results for CN(CC(=O)Nc1cccc(F)c1)C(=O)/C=C/c1ccc(Br)s1 ?
TGFb inhibitor: -7.1%; ATXN2 expr inh: -17.9%; D3 ag: -18.0; DRD3 antagonist: -27.9; HepG2 viability: -8.2%; S2 tox: inactive

How did COc1cc(SC)ccc1C(=O)NNC(=O)c1cc(C)oc1C do in these assays?
TGFb inhibitor: 10.5%; ATXN2 expr inh: -6.9%; D3 ag: -0.2; DRD3 antagonist: 21.8; HepG2 viability: 7.94µM*; S2 tox: inconclusive

How did C=CCn1c(-c2ccccc2)c[nH]c1=S do in these assays?
TGFb inhibitor: -6.2%; ATXN2 expr inh: 56.4%; D3 ag: -3.2; DRD3 antagonist: -67.7*; HepG2 viability: -11.6%; S2 tox: inactive

Results for O=C(C[n+]1cccc2cccc(O)c21)c1ccccc1 ?
TGFb inhibitor: 26.9%; HepG2 viability: 1.9%

What do the screens show for `OCC1(Cc2cccc(F)c2)CCN(Cc2ccc3cccc(F)c3n2)CC1`?
TGFb inhibitor: -23.4%; ATXN2 expr inh: 0.0%; D3 ag: -7.1; DRD3 antagonist: -74.5*; HepG2 viability: -36.6%; S2 tox: inactive

What do the screens show for `COc1ccccc1C(CNC(=O)COc1cc(C)ccc1Cl)N1CCCC1` (stereo not given)?
TGFb inhibitor: -13.4%; ATXN2 expr inh: -11.2%; D3 ag: -13.5; DRD3 antagonist: 2.0; HepG2 viability: -31.1%; S2 tox: inactive

Results for COc1ccc(C(CNC(=O)COc2ccccc2C)N2CCCCC2)cc1 (stereo not given) ?
TGFb inhibitor: -8.6%; ATXN2 expr inh: -12.0%; D3 ag: -18.7; DRD3 antagonist: -10.7; HepG2 viability: -18.9%; S2 tox: inactive

How did O=C(Oc1c(CN2CCOCC2)cc(Cl)c2cccnc12)c1ccccc1F do in these assays?
TGFb inhibitor: inconclusive; ATXN2 expr inh: inconclusive; D3 ag: -21.2; DRD3 antagonist: -84.6*; HepG2 viability: -52.5%

How did Cc1ccc(N2CCN(CC(O)COC3CCCCC3)CC2)cc1 (stereo not given) do in these assays?
TGFb inhibitor: -4.6%; ATXN2 expr inh: -16.9%; D3 ag: -13.0; DRD3 antagonist: -89.6*; HepG2 viability: -2.9%; S2 tox: inactive
